PubChem BioAssay (NCATS)
Values joined by “and” are separate entries in the source; they are usually repeats but may differ in a detail not shown here. Equal entries are not always repeated. Some compounds were tested as several samples or in several runs, with calls that do not always agree. Active and inactive are the calls of the source. A call without a number means that no potency is given here. Unless noted, calls come from the whole dose curve; as a rule, active = well fitted inhibition curve with a large enough effect; inconclusive = small, poorly fitted or top-dose-only effect; inactive = flat fitted curve, though single readings scatter.

Tests used:
[1] = target: Ubiquitin carboxyl-terminal hydrolase 1 (Homo sapiens) (UniProt O94782); experiment: Inhibitors of USP1/UAF1: Pilot qHTS (AID 504865); details: purified USP1/UAF1, Ub-rhodamine cleavage fluorescence; series mostly up to 114 µM; note: nearly all actives have a fitted effect of over 35% in size; note: potency is the fitted concentration of half-maximal effect
Sequence of Ubiquitin carboxyl-terminal hydrolase 1 (Homo sapiens) (O94782 whole entry, looked up): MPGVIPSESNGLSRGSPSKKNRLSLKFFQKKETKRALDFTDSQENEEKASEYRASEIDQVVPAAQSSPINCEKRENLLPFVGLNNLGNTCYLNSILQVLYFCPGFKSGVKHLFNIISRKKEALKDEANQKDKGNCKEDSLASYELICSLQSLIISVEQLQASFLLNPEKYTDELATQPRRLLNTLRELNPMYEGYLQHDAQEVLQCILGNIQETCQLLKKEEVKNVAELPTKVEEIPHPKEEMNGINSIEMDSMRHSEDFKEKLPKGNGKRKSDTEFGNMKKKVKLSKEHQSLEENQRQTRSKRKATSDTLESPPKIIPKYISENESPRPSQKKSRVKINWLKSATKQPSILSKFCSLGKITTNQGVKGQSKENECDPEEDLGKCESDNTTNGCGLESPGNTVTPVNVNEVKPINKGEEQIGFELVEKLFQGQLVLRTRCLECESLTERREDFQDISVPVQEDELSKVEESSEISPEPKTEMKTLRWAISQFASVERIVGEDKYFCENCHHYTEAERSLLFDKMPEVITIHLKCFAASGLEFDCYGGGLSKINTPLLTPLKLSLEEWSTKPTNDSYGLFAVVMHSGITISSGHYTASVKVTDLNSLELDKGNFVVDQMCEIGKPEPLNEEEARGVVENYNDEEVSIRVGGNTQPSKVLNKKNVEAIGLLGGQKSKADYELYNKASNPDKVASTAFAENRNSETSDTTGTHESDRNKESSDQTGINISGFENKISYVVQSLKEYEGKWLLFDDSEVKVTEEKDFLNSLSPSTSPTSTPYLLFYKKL
Method in brief: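 Deubiquitinase activity followed as kinetic rhodamine fluorescence release from 150 nM Ub-Rho. 1 nM USP1/UAF1 with compound, after 15 min room-temperature preincubation, in HEPES pH 7.8 buffer containing TCEP, EDTA, BSA and Tween-20.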

[2] = target: Estrogen receptor (Homo sapiens) (UniProt P03372); experiment: qHTS assay for small molecule agonists of estrogen receptor alpha signaling (AID 588514; calls by dose curve; note: nearly all actives have a fitted effect of over 70% in size; note: potency is the fitted concentration of half-maximal effect); details: ER-alpha-UAS-bla HEK293, beta-lactamase ratio, 18 h; series mostly up to 76.8 µM
Sequence of Estrogen receptor (Homo sapiens) (P03372 whole entry, looked up): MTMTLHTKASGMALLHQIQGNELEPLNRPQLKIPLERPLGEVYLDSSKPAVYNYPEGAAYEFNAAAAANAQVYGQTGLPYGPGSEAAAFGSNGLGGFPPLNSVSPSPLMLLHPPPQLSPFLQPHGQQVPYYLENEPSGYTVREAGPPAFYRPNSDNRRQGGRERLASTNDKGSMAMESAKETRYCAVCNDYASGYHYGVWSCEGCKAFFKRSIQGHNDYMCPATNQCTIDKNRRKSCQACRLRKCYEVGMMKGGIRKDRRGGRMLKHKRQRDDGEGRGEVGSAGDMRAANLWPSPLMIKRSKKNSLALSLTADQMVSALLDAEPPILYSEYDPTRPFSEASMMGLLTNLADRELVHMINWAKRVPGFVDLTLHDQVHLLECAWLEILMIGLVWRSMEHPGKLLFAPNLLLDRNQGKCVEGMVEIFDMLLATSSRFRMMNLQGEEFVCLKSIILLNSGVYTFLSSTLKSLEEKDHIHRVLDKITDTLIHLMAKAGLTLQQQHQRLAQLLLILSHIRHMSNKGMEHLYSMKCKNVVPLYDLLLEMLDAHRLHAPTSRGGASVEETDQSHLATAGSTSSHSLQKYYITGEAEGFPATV
Method in brief: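 EC50 and efficacy came from Hill fits of beta-lactamase reporter signal (CCF4 dye, 2 h at room temperature) scaled between DMSO and 20 nM 17-beta-estradiol. Agonist mode: HEK293 ER-alpha-UAS-bla cells in charcoal/dextran-stripped serum medium, 18 h compound exposure at 37 C.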

[3] = target: Estrogen receptor (Homo sapiens) (UniProt P03372); experiment: qHTS assay for small molecule antagonists of estrogen receptor alpha signaling (AID 588513; active = well fitted curve in the direction sought with a large enough effect in the signal ratio, with a control signal flat, not every such curve was filed as active; inconclusive = small, poorly fitted or top-dose-only effect, or effect the other way, or a change in a side signal; inactive = no such curve, though single readings can be large or run the other way; the % refers to the signal ratio; note: potency is the fitted concentration of half-maximal effect); details: ER-alpha-UAS-bla HEK293, beta-lactamase ratio, antagonist mode; series mostly up to 76.9 µM
Method in brief: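 Antagonist mode: inhibition of 0.5 nM 17-beta-estradiol-driven beta-lactamase reporter in HEK 293 ER-alpha-UAS-bla cells, 18 h at 37C, CCF4 readout after 2 h at RT. Normalised to estradiol and DMSO; titration fitted to Hill.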

[4] = target: DNA dC->dU-editing enzyme APOBEC-3G (Homo sapiens) (UniProt Q9HC16); experiment: qHTS for inhibitors of Vif-A3G interactions: Validation (AID 588379); details: Vif-A3G protein interaction assay; series mostly up to 46.1 µM
Sequence of DNA dC->dU-editing enzyme APOBEC-3G (Homo sapiens) (Q9HC16 whole entry, looked up): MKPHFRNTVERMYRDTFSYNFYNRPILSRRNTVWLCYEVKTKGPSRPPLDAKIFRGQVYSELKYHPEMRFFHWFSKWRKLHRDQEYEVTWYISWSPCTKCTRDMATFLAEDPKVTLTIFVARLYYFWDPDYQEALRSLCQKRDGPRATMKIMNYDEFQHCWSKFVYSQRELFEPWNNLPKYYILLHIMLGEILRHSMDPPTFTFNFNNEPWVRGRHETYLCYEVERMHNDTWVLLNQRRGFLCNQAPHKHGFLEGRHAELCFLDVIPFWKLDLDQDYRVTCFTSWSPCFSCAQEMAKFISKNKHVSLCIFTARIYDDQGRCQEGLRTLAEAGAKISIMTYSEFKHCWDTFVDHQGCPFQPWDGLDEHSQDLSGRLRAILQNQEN
Method in brief: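 Yellow fluorescence (Ex 488, Em 500-530) of Vif-coexpressing HeLa A3G-eYFP cells, scanned by Acumen cytometer, reports blocked A3G degradation. Cells plated at 700/well overnight at 37 deg C before compound addition, then a further overnight compound incubation at 37 deg C.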

Question: With `C#CC(C)(O)CC` (stereo not drawn) as the compound, how does the Potency [1] read?
Answer: The Potency was “inactive”.

Question: How did the Potency [1] turn out when `CCCC(=O)OC(C(Cl)(Cl)Cl)P(=O)(OC)OC` (stereo not drawn) was run?
Answer: Its Potency is “inactive”.

Question: How did the Potency [1] turn out when `Clc1ccc(C2(Cn3cncn3)OCCO2)c(Cl)c1` was run?
Answer: Its Potency is “inactive”.

Question: How did the Potency [1] turn out when `O=C(O)C(Cl)(Cl)Cl` was run?
Answer: Its Potency is “inactive”.

Question: `Cn1sc(Cl)cc1=O` was tested. Which Potency [1] did it give?
Answer: Its Potency is “inactive”.

Question: `O=[N+]([O-])C(Br)(CO)CO` was tested. Which Potency [1] did it give?
Answer: The Potency was “inactive”.

Question: What about the Potency [2] of the same compound?
Answer: The Potency was “inactive”.

Question: `CCOC(=O)c1ccccc1C(=O)OCC` was tested. Which Potency [1] did it give?
Answer: The Potency was “inactive”.

Question: And the Potency [3]?
Answer: The Potency was “inactive”.

Question: What about the Potency [2] of the same compound?
Answer: The Potency was “inactive”.

Question: With `Cc1cc(C)cc(C(=O)OC2C[C@H]3CC[C@@H](C2)N3C)c1` (stereo partly drawn) as the compound, how does the Potency [1] read?
Answer: Its Potency is “inactive”.

Question: And the outcome [4]?
Answer: The outcome was “inactive”.

Question: What does the source list for `CCOP(=O)(OCC)O/C(=C/Cl)c1ccc(Cl)cc1Cl`?
Answer: Potency [3]: inactive; Potency [2]: inactive

Question: `COc1ccc2c(c1OC)C(=O)OC2C1c2cc3c(cc2CCN1C)OCO3` (stereo not drawn) was tested. Which outcome [4] did it give?
Answer: Its outcome is “inactive”.

Question: Which outcome [4] does the source give for `O=c1ccc2[nH]cc(C3=CCNCC3)c2[nH]1` here?
Answer: The outcome was “inactive”.

Question: For `S=C=S`, which Potency [1] is on record?
Answer: The Potency was “inactive”.

Question: And the Potency [3]?
Answer: The Potency was “inactive”.

Question: What about the Potency [2] of the same compound?
Answer: Its Potency is “inactive”.

Question: Which Potency [3] does the source give for `O=[N+]([O-])c1ccc(F)c([N+](=O)[O-])c1` here?
Answer: The Potency was “inactive”.

Question: And the Potency [2]?
Answer: The Potency was “inactive”.

Question: Which Potency [1] does the source give for `CC(C)CCON=O` here?
Answer: Its Potency is “inactive”.

Question: With `O=C1CCO1` as the compound, how does the Potency [1] read?
Answer: The Potency was “inactive”.

Question: And the Potency [3]?
Answer: The Potency was “inactive”.

Question: And the Potency [2]?
Answer: The Potency was “inactive”.

Question: How did the Potency [3] turn out when `O=C1C2CC=CCC2C(=O)N1SC(Cl)(Cl)Cl` (stereo not drawn) was run?
Answer: The Potency was 12.6 µM [inconclusive] (active) and 10 µM [inconclusive] (active) and inactive.

Question: `O=CC=O` was tested. Which Potency [1] did it give?
Answer: The Potency was “inactive”.

Question: And the Potency [3]?
Answer: Its Potency is “inactive”.

Question: And the Potency [2]?
Answer: Its Potency is “inactive”.

Question: Which results are given for `ClC=C(Cl)Cl`?
Answer: Potency [1]: inactive; Potency [3]: inactive; Potency [2]: inactive

Question: `CN1C2CCC1CC(OC(c1ccccc1)c1ccc(Cl)cc1)C2` (stereo not drawn) was tested. Which Potency [1] did it give?
Answer: Its Potency is “inactive”.

Question: `[Cl-].[Cl-].[Hg+2]` was tested. Which Potency [1] did it give?
Answer: The Potency was 3.98 µM (active).

Question: What about the Potency [3] of the same compound?
Answer: Its Potency is 2.51 µM [inconclusive] (active).

Question: What about the Potency [2] of the same compound?
Answer: Its Potency is “inactive”.

Question: `C=CCN1CC[C@]23c4c5ccc(O)c4O[C@H]2[C@@H](O)C=C[C@H]3[C@H]1C5` was tested. Which Potency [1] did it give?
Answer: The Potency was “inactive”.

Question: `CC(C)(O)C1C2OC(=O)C1C1(O)CC3OC34C(=O)OC2C14C` (stereo not drawn) was tested. Which Potency [1] did it give?
Answer: Its Potency is “inactive”.

Question: For `CCCCNCC(O)c1ccc(O)cc1` (stereo not drawn), which Potency [1] is on record?
Answer: The Potency was “inactive”.

Question: With `[O]=[Cd]` as the compound, how does the Potency [1] read?
Answer: The Potency was “inactive”.

Question: What about the Potency [3] of the same compound?
Answer: Its Potency is “inactive”.

Question: What about the Potency [2] of the same compound?
Answer: Its Potency is “inactive”.

Question: Which Potency [1] does the source give for `Clc1ccccc1Cl` here?
Answer: Its Potency is “inactive”.

Question: What does the source list for `N#CN`?
Answer: Potency [1]: inactive; Potency [3]: inactive; Potency [2]: inactive

Question: With `C[C@]12CCC(=O)C[C@@H]1CC[C@@H]1[C@@H]2CC[C@]2(C)[C@@H](O)CC[C@@H]12` as the compound, how does the Potency [1] read?
Answer: Its Potency is “inactive”.

Question: How did the Potency [1] turn out when `ClC1C(Cl)C(Cl)C(Cl)C(Cl)C1Cl` (stereo not drawn) was run?
Answer: The Potency was “inactive”.

Question: `ClCC1CO1` (stereo not drawn) was tested. Which Potency [1] did it give?
Answer: Its Potency is “inactive”.

Question: And the Potency [3]?
Answer: Its Potency is “inactive”.

Question: What about the Potency [2] of the same compound?
Answer: The Potency was “inactive”.

Question: Which Potency [1] does the source give for `O=[N+]([O-])c1ccccc1` here?
Answer: The Potency was “inactive”.

Question: What about the Potency [3] of the same compound?
Answer: Its Potency is “inactive”.

Question: What about the Potency [2] of the same compound?
Answer: Its Potency is “inactive”.

Question: For `C[C@H]1CC[C@@H]2[C@@H](C)[C@H]3[C@H](C[C@H]4[C@@H]5CC=C6CC(O[C@@H]7O[C@H](CO)[C@H](O)[C@H](O[C@@H]8O[C@H](CO)[C@@H](O)[C@H](O)[C@H]8O)[C@H]7O[C@H]7O[C@@H](C)[C@H](O)[C@@H](O)[C@H]7O)CC[C@]6(C)[C@H]5CC[C@]34C)N2C1` (stereo partly drawn), which Potency [3] is on record?
Answer: Its Potency is 22.4 µM [inconclusive] (active).

Question: What about the Potency [2] of the same compound?
Answer: Its Potency is “inactive”.

Question: How did the Potency [1] turn out when `CC(=O)OO` was run?
Answer: Its Potency is “inactive”.

Question: With `O=c1[nH]cc(N(CCCl)CCCl)c(=O)[nH]1` as the compound, how does the Potency [1] read?
Answer: Its Potency is “inactive”.

Question: How did the Potency [1] turn out when `C=CCN=C=S` was run?
Answer: Its Potency is “inactive”.

Question: And the Potency [3]?
Answer: The Potency was “inactive”.

Question: What about the Potency [2] of the same compound?
Answer: Its Potency is “inactive”.

Question: `CNC(C)C(O)c1ccc(O)cc1` (stereo not drawn) was tested. Which Potency [1] did it give?
Answer: Its Potency is “inactive”.

Question: `[O]=[Cr](=[O])([OH])[O][Cr](=[O])(=[O])[OH]` was tested. Which Potency [1] did it give?
Answer: The Potency was 25.1 µM (active).

Question: What about the Potency [3] of the same compound?
Answer: Its Potency is “inactive”.

Question: What about the Potency [2] of the same compound?
Answer: Its Potency is “inactive”.

Question: How did the outcome [4] turn out when `O=C1C=C2C=C[C@@H]3C[C@@]2(O1)[C@H]1CCCCN31` was run?
Answer: The outcome was “inactive”.

Question: `CCC(C)(S(=O)(=O)CC)S(=O)(=O)CC` was tested. Which Potency [1] did it give?
Answer: Its Potency is “inactive”.

Question: Which Potency [1] does the source give for `C[C@H]1CCC[C@H](O)CCCCCc2cc(O)cc(O)c2C(=O)O1` here?
Answer: Its Potency is “inactive”.

Question: And the Potency [2]?
Answer: Its Potency is 0.141 µM (active).

Question: How did the Potency [1] turn out when `O=C1CCCCC1CN1CCCCC1` (stereo not drawn) was run?
Answer: The Potency was “inactive”.

Question: `CC(C)Nc1ccc(Nc2ccccc2)cc1` was tested. Which Potency [1] did it give?
Answer: The Potency was “inactive”.

Question: What about the Potency [3] of the same compound?
Answer: Its Potency is 22.4 µM [inconclusive] (active).

Question: What about the Potency [2] of the same compound?
Answer: The Potency was “inactive”.

Question: Which results are given for `O=C/C=C/c1ccccc1`?
Answer: Potency [1]: inactive; Potency [3]: inactive; Potency [2]: inactive

Question: `CCCCCCCCOC(=O)c1ccccc1C(=O)OCCCCCCCC` was tested. Which Potency [1] did it give?
Answer: The Potency was “inactive”.

Question: And the Potency [3]?
Answer: Its Potency is “inactive”.

Question: What does the source list for `COCC(C)N(C(=O)CCl)c1c(C)csc1C` (stereo not drawn)?
Answer: Potency [1]: inactive; Potency [2]: inactive

Question: Which results are given for `ClC(Cl)(Cl)Cl`?
Answer: Potency [1]: inactive; Potency [3]: inactive; Potency [2]: inactive
